From PubChem BioAssay
A selection: hits, their analogues and other compounds. The true share with any hit is near 7.4%.
KinaseGlo FLuc = Kinase-Glo luciferase inhibition (counter-screen); actives 0.28% (n = 200,000); Kinase-Glo luciferase, ATP luminescence, 8 min; Potency, µM (doses to about 38.3 µM), for inactives: at the top dose activity change, negative = inhibition, most hits filed as inhibitors; Q27757; also: % is scaled to controls: 0 for no effect and ±100 for the full control effect; nearly all actives have a fitted effect of over 60% in size
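Kinase-Glo luciferase light output from ATP and luciferin was measured with 10 uM ATP, within the enzyme's linear range. Buffer: 50 mM imidazole pH 7.2, 50 mM KCl, 7 mM MgCl2, 0.01% Tween 20, 0.05% BSA; luminescence read after 8 min at ambient temperature.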
FLuc counter = counter-screen for miR-21 project: firefly luciferase inhibitors or activators; Potency, µM (top dose mostly 57.5 µM), for inactives: at the highest dose activity change, negative = inhibition, hits mostly inhibitors; actives 6.9% (n = 360,000); purified FLuc, Km substrates, luminescence inhibition; P08659; AID 588342;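 also: plate controls were vehicle for no effect and reference inhibitor for full effect; nearly all actives have a fitted effect of over 55% in size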
Target sequence (P08659 whole entry, looked up): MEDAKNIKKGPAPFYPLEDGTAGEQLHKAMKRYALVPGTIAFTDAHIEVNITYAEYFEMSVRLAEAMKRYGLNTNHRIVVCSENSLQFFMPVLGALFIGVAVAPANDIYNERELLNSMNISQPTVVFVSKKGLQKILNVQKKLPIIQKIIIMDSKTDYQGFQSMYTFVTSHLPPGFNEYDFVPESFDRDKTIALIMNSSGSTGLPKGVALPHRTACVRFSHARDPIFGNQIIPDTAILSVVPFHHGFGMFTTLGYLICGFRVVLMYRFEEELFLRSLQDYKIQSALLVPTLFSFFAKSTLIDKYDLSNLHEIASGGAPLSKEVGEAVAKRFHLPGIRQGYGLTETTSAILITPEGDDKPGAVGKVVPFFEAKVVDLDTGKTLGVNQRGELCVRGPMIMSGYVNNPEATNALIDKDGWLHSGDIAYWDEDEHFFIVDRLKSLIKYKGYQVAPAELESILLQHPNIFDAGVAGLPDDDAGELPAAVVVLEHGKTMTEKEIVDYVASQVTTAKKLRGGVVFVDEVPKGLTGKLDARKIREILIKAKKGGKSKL
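Biochemical qHTS of compounds, final roughly 60 µM downward over six points, against 10 nM purified firefly luciferase using Km concentrations of substrates (10 uM D-luciferin, 10 uM ATP) in Tris acetate pH 7.5 buffer; luminescence output.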
ELG1 genotoxic = genotoxicity induction in ELG1-luciferase HEK293T cells; HEK293T ELG1-luciferase reporter, luminescence, 16 h; Potency, µM (doses to about 46 µM), for inactives: top-dose activity change, positive = activation, most hits filed as activators; actives 1.3% (n = 330,000); also: % of control where 0% means no effect; nearly all actives have a fitted effect of over 60% in size
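Step 1: seed 2,000 HEK293T ELG1-luciferase cells per well. Step 2: add compound or DMSO, incubate 16 hr at 37 °C. Step 3: ONE-Glo, 30 min at room temperature, read luminescence.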
SMN2 splice enh = enhancers of SMN2 splice variant expression; HEK293 SMN2-luciferase splicing reporter, luminescence, 30-36 h; Potency, µM (top dose mostly 46.1 µM), without a hit: at the highest dose activity change, positive = activation, actives largely listed as activators; actives 2.8% (n = 210,000); AID 1458; also: % of control where 0% means no effect; nearly all actives have a fitted effect of over 55% in size
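qHTS luciferase splicing reporter: luminescence rises when SMN2 exon 7 is included in transfected HEK293 cells. Compound exposure lasted 30-36 h at 37C, with 4.5 mM final sodium butyrate as control, followed by a ONE-Glo read.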
Rab9 promoter act = activates the Rab9 promoter; Huh7 Rab9 promoter-luciferase reporter, luminescence, 24 h; Potency, µM (highest dose often 9.22 µM), for inactives: at the highest dose activation, negative = inhibition, actives largely listed as activators; actives 2.8% (n = 320,000); AID 485297; also: % of control where 0% means no effect; nearly all actives have a fitted effect of over 60% in size
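Huh7 reporter line, Rab9 promoter upstream of luciferase. Compound exposure 24 h at 37 °C in reduced-serum medium with 10% FBS. Read-out: luminescence.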
NPC1 promoter act = NPC1 promoter activation; actives 2.4% (n = 320,000); Potency, µM (titrated, usually from 9.22 µM), for inactives: top-dose activation, most hits filed as activators; Huh7 NPC1 promoter luciferase reporter, 24 h; also: % of control where 0% means no effect; nearly all actives have a fitted effect of over 60% in size
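Readout is luciferase luminescence, reflecting NPC1 promoter activation in stably transfected Huh7 cells after 24 h compound exposure at 37 °C in reduced-serum medium with 10% FBS.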
The depositor's hits bear a star; ? = inconclusive; . = no result shown; [ ] = another dose, or the depositor's remark. Calls follow the shape of the dose curve; as a rule, active = well fitted curve in the direction sought with a large enough effect; inconclusive = small, poorly fitted or top-dose-only effect, or another doubt; inactive = no such curve, though single readings can be large; an effect the other way counts as inactive or inconclusive. Potency is read from the fitted curve at half-maximal effect.

SMILES	KinaseGlo FLuc	FLuc counter	ELG1 genotoxic	SMN2 splice enh	Rab9 promoter act	NPC1 promoter act
Cc1ccc(OCCSc2nc3ccc(NC(=O)c4ccc5c(c4)OCO5)cc3s2)cc1	.	-1%	.	.	.	.
COc1cc(C(=O)NCc2ccc(-c3nc4ccccc4s3)cc2)cc(OC)c1OC	-4%	0.6µM*	?	18µM*	?	23%
O=C1C=C(Nc2ccc(Cl)cc2)CC(c2ccc(Cl)cc2)C1 (stereo not drawn)	3%	11µM*	9%	-13%	0%	-3%
Cc1nn(-c2ccccc2)c(Cl)c1/C=N/NC(=O)c1ccc(NS(=O)(=O)c2cccs2)cc1	-2%	0.85µM*	?	13µM*	?	?
CCOC(=O)CC(NC(=O)c1cc2cc(Cl)ccc2oc1=O)c1ccc(C)cc1 (stereo not drawn)	.	-5%	.	3%	.	.
C[C@@H]1CCC(=O)N(CC[C@H](Oc2ccccc2)c2ccccc2)CC1	.	5%	-3%	.	-4%	0%
O=C(Nc1nccs1)c1ccc2nccnc2c1	-4%	?	8%	-3%	?	?
CCn1c(O)c(/C=C2\C=Nc3ccccc32)sc1=O	2%	2.7µM*	6.5µM*	22µM*	1.4µM*	?
Cc1c(C(=O)OCC(=O)N(C)c2ccccc2)oc2ccccc12	.	?	?	.	?	28%
N#C/C(=C\c1cccnc1)c1ccc([N+](=O)[O-])cc1	.	-11%	-4%	.	3%	-3%
O=S(=O)(Nc1ccc(-c2cn3cccnc3n2)cc1)c1ccccc1	-1%	?	1%	3%	-8%	0%
Cc1cc(/C=N/O)c(C)n1-c1ccccc1	0%	17µM*	9%	5%[1.84 µM]	17%	8%
Cc1cc(C(=O)OCC(=O)N2CCc3ccccc32)ccc1[N+](=O)[O-]	.	4%	-3%	.	-1%	-2%
Cc1cccc(CNc2ncnc3ccc(-c4c(C)noc4C)cc23)c1	-3%	.	.	5.6µM*	.	.
COc1ccc2c(c1)C(=NNc1ccc(C(=O)O)cc1)c1cc(OC)ccc1-2	.	6µM*	2%	.	7%	2%
O=C(Nc1ccc(Cl)cc1)Nc1ccccc1C(=O)NCc1ccco1	-21%	19µM*	18%	13%	7%	5%
CCOC(=O)c1sc2nc3c(cc2c1N)COC(C)(CC)C3 (stereo not drawn)	-8%	1.3µM*	?	10µM*	0.79µM*	0.79µM*
Cc1ccc(C(=O)c2ccc(C(F)(F)F)cc2)cc1	.	-1%	-2%	.	-2%	-2%
CCN1CCN(C(=O)Cn2nc(C)c3sc4ccccc4c3c2=O)CC1	.	-1%	-1%[9.26 µM]	.	2%	-6%
CCOC(=O)c1cc2c(nc1N)CC(C)(C)OC2	1%	?	15%	-2%	11%	0%
O=C(NC1CC1)c1ccc2c(Cl)c3c(nc2c1)CCCC3	0%	13µM*	0%	-19%	-5%	0%
COc1ccc(-c2coc3cc(O)ccc3c2=O)cc1OC	7%	19µM*	?	28%	?	?
CN(C)S(=O)(=O)c1cccc(NC(=O)COC(=O)CCSc2ccc(Cl)cc2)c1	3%	21µM*	1%	-4%	2%	-2%
Cc1ccc2c(CC(=O)Nc3sccc3C(N)=O)coc2c1	-2%	11µM*	?	?	2.8µM*	2µM*
CCc1ccc(OCC(=O)N/N=C2\CC(=O)c3ccccc32)cc1	-2%	12µM*	-2%	-4%	13%	14%
SMILES	KinaseGlo FLuc	FLuc counter	ELG1 genotoxic	SMN2 splice enh	Rab9 promoter act	NPC1 promoter act
COc1ccc(OC)c(N/C(C)=C/C(=O)c2ccncc2)c1	.	2%	-11%	.	6%	-6%
Brc1c(CSc2nc3ccccc3o2)nc2ncccn12	-1%	15µM*	?	28%	?	?
COc1ccc(N=Nc2ccc(N)nc2N)cc1	.	2.4µM*	9.2µM*	.	2.5µM*	1µM*
CC(=O)c1ccc(NC(=S)NCc2ccc(Cl)cc2Cl)cc1	2%	-9%	-6%	?	-6%	0%
Cc1ccc(-c2nc(NCc3ccco3)n(C(=O)c3ccco3)n2)cc1	.	3%	?	.	3.5µM*	?
Cc1ccc(-c2nnc(Cc3ccc(Cl)cc3)o2)cc1	-2%	17µM*	16µM*	21%	28%	23%
Cn1cnc2nc(NCCO)nc(NCc3ccccc3)c21	.	.	.	25%	.	.
CC(C)c1onc(C(=O)Nc2ccc3c(c2)OCO3)c1[N+](=O)[O-]	.	27µM*	?	.	0%	1%
COc1ccc(CNC(=O)C(c2ccc(C)o2)N(Cc2cccs2)C(=O)Cc2cccs2)cc1 (stereo not drawn)	-1%	-13%	-7%	-3%	0%	-2%
O=C(CSc1nnc(NC(=O)c2ccco2)s1)Nc1ccc(F)cc1F	.	?	2%	.	17%	1%
CC1CCCN(c2ccc(C(=O)NCc3ccccc3)cn2)C1 (stereo not drawn)	2%	?	5%	?	?	17%
Cc1cc(OCC(=O)Nc2ccncc2)ccc1Cl	.	?	-2%	.	-4%	1%
O=C(NC1CCCCCC1)c1cc2ccccc2oc1=O	.	2.7µM*	13%	.	2%	3.2µM*
Cc1cc(C)c(NC(=O)C2CCCN(S(=O)(=O)c3c(C)noc3/C=C/N(C)C)C2)c(C)c1 (stereo not drawn)	.	2%	-4%	.	4%	1%
Cc1cc(=O)oc2cc(OC(=O)c3ccccc3)ccc12	-5%	5.4µM*	-7%	8%	1%	-1%
C=CCOc1ccc(CNc2nccs2)cc1OCC	0%	-18%	2%	-24%	-2%	-2%
O=C(NCc1ccc2c(c1)CCN2C(=O)c1ccc(Cl)cc1)c1ccco1	.	-19%	.	.	.	.
Cc1ccc(C(=O)Nc2ncn[nH]2)cc1	.	?	9%	.	11%	-3%
O=C(O)CCC(=O)Nc1ccc(N=Nc2ccccc2)cc1	0%	11µM*	10%	10%	16%	12%
CN(C)S(=O)(=O)c1cccc(C(=O)Nc2ccc(Cl)cn2)c1	-3%	13µM*	?	6%	?	?
COC(=O)c1sc2cccc(F)c2c1S(=O)(=O)N1CCN(c2ccccc2OC)CC1	.	-3%	.	.	.	.
O=C1c2ccc(Cl)cc2S(=O)(=O)c2cccc(C(=O)N3CCC(Cc4ccccc4)CC3)c21	.	3%	-6%	.	-3%	-8%
CCn1c(NCc2ccc(OC)c(OC)c2)nc2ccccc21	.	-6%	.	-39%	.	.
Oc1c(Cl)cc(Cl)cc1C=Nc1ccc2c(c1)OCCO2	-14%	27µM*	15%	.	-7%	0%
Cc1ccc(-c2[nH]nc3c2C(c2cccnc2)C(C#N)=C(N)O3)cc1 (stereo not drawn)	.	-8%	.	.	-2%	-4%
C#CCSc1nnc(-c2ccc(OC)cc2)o1	1%	7.6µM*	10µM*	?	2.8µM*	2.8µM*
